# Sampled rows, rich in hits. Any-hit rate of the full collection: about 2.6%.
# Mcl1-Noxa inh: Mcl-1/Noxa binding inhibitors, primary screen, biochemical, TR-FRET, 1536-well. TR-FRET Mcl-1/Noxa peptide binding, 2 h. inhibition, % at 21.7 µM. Induced myeloid leukemia cell differentiation protein Mcl-1 (Homo sapiens), Q07820. 1.5% of 220,000 active;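 active = compounds that cut the protein-peptide binding signal by more than 50% relative to plate controls in a single-dose test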;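 note: His-tagged Mcl-1 with rhodamine Noxa BH3 peptide and terbium anti-His antibody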
# Target sequence (Q07820 whole entry, looked up): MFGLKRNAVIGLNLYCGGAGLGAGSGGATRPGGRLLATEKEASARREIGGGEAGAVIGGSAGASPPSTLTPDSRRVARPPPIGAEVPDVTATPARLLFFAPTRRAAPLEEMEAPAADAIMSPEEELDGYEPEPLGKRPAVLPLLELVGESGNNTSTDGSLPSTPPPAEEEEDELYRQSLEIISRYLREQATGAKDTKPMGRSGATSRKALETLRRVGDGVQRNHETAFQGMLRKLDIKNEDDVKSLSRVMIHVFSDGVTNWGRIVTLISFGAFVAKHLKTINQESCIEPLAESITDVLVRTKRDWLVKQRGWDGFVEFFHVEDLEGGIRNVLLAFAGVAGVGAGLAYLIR
# eIF4E-4G inh: eIF4E–eIF4G protein interaction inhibitors, primary screen, biochemical, uHTS, TR-FRET, eIF4GI fragment. Eukaryotic translation initiation factor 4E (Mus musculus) + Eukaryotic translation …. TR-FRET eIF4E-eIF4GI(517-606) binding, 2 h. inhibition, % at 21.7 µM. 0.37% of 220,000 active;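 active = inhibition above about 30%, limit read from the data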
# 14-3-3 Bad inh: inhibitors of 14-3-3 zeta/Bad binding, primary screen, biochemical, TR-FRET, bovine 14-3-3 zeta; inhibition, % at 21.7 µM; 0.71% of 220,000 active; TR-FRET 14-3-3zeta/Dy647-pBad peptide displacement, 1 h; 14-3-3 protein zeta/delta (Bos taurus), P63103;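 active = inhibition above about 70%, limit read from the data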
# Target sequence (P63103 whole entry, looked up): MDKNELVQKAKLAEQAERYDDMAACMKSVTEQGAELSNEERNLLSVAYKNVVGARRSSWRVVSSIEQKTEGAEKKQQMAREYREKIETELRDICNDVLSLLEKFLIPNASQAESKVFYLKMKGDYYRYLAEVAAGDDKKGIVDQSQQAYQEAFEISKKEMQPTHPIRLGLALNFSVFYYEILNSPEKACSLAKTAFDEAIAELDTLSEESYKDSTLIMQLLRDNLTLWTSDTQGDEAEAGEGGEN
# MCL1-BIM inh: inhibitors of MCL1 binding to BIM-BH3, primary screen, biochemical, fluorescence polarization; 0.68% of 320,000 active; inhibition, % at 10.9 µM; Induced myeloid leukemia cell differentiation protein Mcl-1 (Homo sapiens), Q07820; GST-MCL1 / FITC-Bim-BH3 fluorescence polarization;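 active = inhibition above the mean inhibition of all tested compounds plus 3 SD, set per campaign, cut at about 40% in these data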;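 note: higher means more loss of mP so more displacement of Bim peptide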
# Mcl1 Bid PPI: Mcl-1/Bid binding inhibitors, primary screen, biochemical, TR-FRET, 1536-well. TR-FRET Mcl-1/Bid-Dy647 peptide binding. inhibition, % at 21.7 µM. 0.97% of 220,000 active;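 active = compounds that cut the binding signal by more than half at the single screening dose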;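 note: His-tagged Mcl-1 with europium anti-His antibody binding Bid BH3 peptide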
# Mcl-1 Bim block: inhibitors of Bim peptide binding to Mcl-1, primary screen, biochemical, bead-based flow cytometry, multiplex; inhibition, % at 10 µM; Bim peptide-Mcl-1 binding; AID 1009, 2008; 0.1% of 190,000 active; in the data active = inhibition above about 40%
# BCLXL inh confirm: Bcl-xL inhibitors blocking Bim BH3 binding, confirmation, counter-screen for MCL1 inhibitor project, biochemical, fluorescence polarization; shares compounds with MCL1-BIM inh; GST-Bcl-xL / FITC-Bim BH3 peptide FP binding; inhibition, % at 10.9 µM; 54% of 1,700 active;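 active = inhibition above a cutoff equal to the mean inhibition of all tested compounds plus 3 SD, cut at about 30% in these data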
# MCL1 BIM confirm: inhibitors of MCL1 binding to BIM-BH3, confirmation, biochemical, fluorescence polarization, triplicate. shares compounds with MCL1-BIM inh. GST-MCL1 / FITC-Bim-BH3 fluorescence polarization. inhibition, % at 10.9 µM. 61% of 1,700 active. AID 2168, 2009;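 active = inhibition above the average of all tested compounds plus 3 SD, cut at about 40% in these data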
# Numbers stand for hits; i = inactive; nt = no result shown; + = active, no number.
SMILES,Mcl1-Noxa inh,eIF4E-4G inh,14-3-3 Bad inh,MCL1-BIM inh,Mcl1 Bid PPI,Mcl-1 Bim block,BCLXL inh confirm,MCL1 BIM confirm
O=C(OCCN1C(=O)c2cccc3c(N4CCOCC4)ccc(c23)C1=O)c1ccc(Cl)cc1Cl,i,i,i,63,i,i,i,i
Cc1ccc(S(=O)(=O)N(C)C)cc1NC(=O)COC(=O)c1sc2cc(Cl)ccc2c1Cl,i,i,i,i,i,nt,nt,nt
Cc1ccc2nc3c(cc(C(=O)NCc4ccco4)c(=N)n3C3CCCC3)c(=O)n2c1,nt,nt,nt,83,nt,nt,74,94
COc1cccc(C(=O)/C=C/Nc2cccc(O)c2)c1,i,i,i,94.5,i,i,i,i
Cc1nc(=S)c2ccccc2[nH]1,i,i,i,i,i,i,nt,nt
Cc1cccc(N/C(N)=N/c2nc(C(F)(F)F)cc(=O)[nH]2)c1C,i,i,i,i,i,i,nt,nt
CN1C(=O)/C(=C/c2ccc(-c3ccccc3[N+](=O)[O-])o2)SC1=Nc1ccc(Cl)c(C(=O)O)c1,108,i,i,74,i,47,i,i
O=C1/C(=C/c2ccccc2)Nc2ccccc21,i,i,i,57,i,i,56,82
O=C(O)C1Nc2ccc(OC(F)(F)F)cc2C2C=CCC12 (configuration not stated),nt,nt,nt,106.4,nt,nt,i,66.9
Cc1ccc(NC(=O)c2ccccc2NS(=O)(=O)c2ccc(Cl)s2)cc1S(=O)(=O)N1CCOCC1,i,i,i,i,i,i,nt,nt
Cc1ccccc1CN1CCN(S(C)(=O)=O)CC1,i,i,i,i,i,nt,nt,nt
O=C(CCc1nc2ccccc2s1)OCc1ccccc1,i,i,i,i,i,i,nt,nt
COc1ccc(Br)cc1-c1noc(-c2ccncc2)n1,i,nt,nt,66,i,i,i,i
Nc1ccc(S(=O)(=O)Nc2nc3ccccc3o2)cc1,nt,nt,nt,45,nt,nt,i,47
CCn1c(SC(C)C(=O)O)nc2sc3c(c2c1=O)CCC3 (configuration not stated),67,i,i,44,i,i,i,52
COc1cccc(C(=O)N(c2ccc(OC)cc2OC)C2C=CS(=O)(=O)C2)c1 (configuration not stated),i,i,i,54,i,i,i,i
COc1ccc(CCNC(=O)c2ccc(OC)c(OC)c2)cc1OC,nt,nt,nt,i,nt,nt,nt,nt
O=C1Nc2ccccc2SC(c2ccccc2)C1O (configuration not stated),104,36,i,63,63,i,i,91
Cn1cccc1Cc1nnc(SCC(=O)Nc2cccc(F)c2)n1-c1ccc(F)cc1,i,i,i,i,i,i,nt,nt
O=C(NCC1CC1)c1cc(-c2ccccc2)nn1CC1CC(c2cccc([N+](=O)[O-])c2)=NO1 (configuration not stated),nt,nt,nt,i,nt,nt,nt,nt
O=C1/C(=C\c2cccc(O)c2O)SC(=S)N1Cc1ccccc1,nt,nt,nt,i,nt,nt,nt,nt
N#Cc1c(-c2ccco2)cc(-c2cccnc2)nc1N,62.4,i,i,75.1,i,i,i,i
COCCCn1c(=NC(=O)c2ccccc2)c(C#N)cc2c(=O)n3cccc(C)c3nc21,i,i,i,+,i,nt,76,105
COCCCNC(=O)c1cccn2c(=O)c3cc4ccccc4cc3nc12,i,i,i,i,i,i,nt,nt
O=c1cc(-c2ccc(O)cc2)oc2c1ccc1ccccc12,nt,nt,nt,i,nt,nt,nt,nt
SMILES,Mcl1-Noxa inh,eIF4E-4G inh,14-3-3 Bad inh,MCL1-BIM inh,Mcl1 Bid PPI,Mcl-1 Bim block,BCLXL inh confirm,MCL1 BIM confirm
Cc1oc(-c2cccs2)nc1CN1CCC(CO)(CCOc2ccccc2)CC1,i,i,i,i,i,i,nt,nt
O=S(=O)(O)c1cc(O)c2c(O)c(N=Nc3cc(Cl)ccc3O)c(S(=O)(=O)O)cc2c1,nt,nt,nt,56,nt,nt,36,57
CCOC(=O)[C@H]1[C@H]2COc3ccc(Br)cc3[C@@H]2N2C(=O)CN(Cc3ccc(F)cc3)C(=O)[C@@]12C,nt,nt,nt,i,nt,nt,nt,nt
Cc1ccc(-c2nnc(N3CCCCC3)c3ccccc23)cc1,i,i,i,i,i,nt,nt,nt
O=C(CCCOc1ccccc1)Nc1cccc(S(=O)(=O)N2CCCCCC2)c1,nt,nt,nt,i,nt,nt,nt,nt
COc1ccc(C(=O)NC(=S)Nc2ccc(S(=O)(=O)Nc3cc(OC)ncn3)cc2)cc1,nt,nt,nt,i,nt,nt,nt,nt
Cc1cc(C)nc(Nc2ccc(O)cc2)n1,nt,nt,nt,i,nt,nt,nt,nt
COCCNC(=O)[C@H]1N2C(=O)c3ccccc3C2SC1(C)C (some centres not stated),nt,nt,nt,i,nt,nt,nt,nt
C#CCN1C(=O)S/C(=C\c2ccc(-c3ccc(C(=O)O)cc3C)o2)C1=O,nt,nt,nt,66,nt,nt,i,i
COc1ccc(/C=N/NC(=O)c2ccncc2)cc1CSc1nc2ccccc2s1,i,i,i,i,i,i,nt,nt
O=C(CSc1ccccn1)Nc1nonc1[N+](=O)[O-],nt,nt,nt,i,nt,nt,nt,nt
CN(C)c1ccc(C(CNC(=O)c2ccc(-c3ccccc3)cc2)N2CCOCC2)cc1 (configuration not stated),nt,nt,nt,88.5,nt,nt,i,i
CC(=O)n1cc([C@H]2C=C(C(=O)N3CCN(Cc4ccccc4)CC3)O[C@@H](OCCCCO)C2)c2ccccc21,i,i,i,70,i,i,i,i
O=C1/C(=C/c2cccc(F)c2)Oc2cc(O)ccc21,nt,nt,nt,66,nt,nt,83,98
COc1ccc(C(=O)NC(=S)Nc2cccnc2)cc1[N+](=O)[O-],i,i,i,42,i,i,i,i
O=c1cc(-c2ccc(O)cc2)oc2c(O)c(O)c(O)c(O)c12,i,i,i,47,i,nt,i,54
CC(=O)C1C(c2ccc(C)cc2)c2c(noc2C)CC1(C)O (configuration not stated),i,i,i,i,i,i,nt,nt
Cc1cccc(C(=O)N=c2c(C#N)cc3c(=O)n4cccc(C)c4nc3n2Cc2ccco2)c1,86,i,i,64,i,i,38,i
CCOC(=O)c1cc2c(OC)ccc(OC)c2n1CC(=O)c1ccccc1,nt,nt,nt,i,nt,nt,nt,nt
Nc1c(C(=O)C2CC2)sc2nc(-c3cccs3)cc(C(F)(F)F)c12,i,i,i,72,i,i,i,i
O=C(C1CCC(=O)N(C2CCCCCC2)C1)N1CCN(c2ccccc2Cl)CC1 (configuration not stated),nt,nt,nt,57,nt,nt,i,i

# Screening results deposited in PubChem by several laboratories.
